# Assay outcomes (PubChem BioAssay)
# TDP1 inh: qHTS Assay for Inhibitors of Tyrosyl-DNA Phosphodiesterase (TDP1); Tyrosyl-DNA phosphodiesterase 1 (Homo sapiens), Q9NUW8; recombinant TDP1, AlphaScreen DNA substrate cleavage; Potency, µM (titrated, usually from 130 µM), for inactives: top-dose activity change, negative = inhibition, usual class: inhibitors; hit rate 0.28% among 350,000; AID 485290, 2010; also: potency is read from the fitted curve at half-maximal effect; % is scaled to controls: 0 for no effect and ±100 for the full control effect; nearly all actives have a fitted effect of over 40% in size
# Target sequence (Q9NUW8 whole entry, looked up): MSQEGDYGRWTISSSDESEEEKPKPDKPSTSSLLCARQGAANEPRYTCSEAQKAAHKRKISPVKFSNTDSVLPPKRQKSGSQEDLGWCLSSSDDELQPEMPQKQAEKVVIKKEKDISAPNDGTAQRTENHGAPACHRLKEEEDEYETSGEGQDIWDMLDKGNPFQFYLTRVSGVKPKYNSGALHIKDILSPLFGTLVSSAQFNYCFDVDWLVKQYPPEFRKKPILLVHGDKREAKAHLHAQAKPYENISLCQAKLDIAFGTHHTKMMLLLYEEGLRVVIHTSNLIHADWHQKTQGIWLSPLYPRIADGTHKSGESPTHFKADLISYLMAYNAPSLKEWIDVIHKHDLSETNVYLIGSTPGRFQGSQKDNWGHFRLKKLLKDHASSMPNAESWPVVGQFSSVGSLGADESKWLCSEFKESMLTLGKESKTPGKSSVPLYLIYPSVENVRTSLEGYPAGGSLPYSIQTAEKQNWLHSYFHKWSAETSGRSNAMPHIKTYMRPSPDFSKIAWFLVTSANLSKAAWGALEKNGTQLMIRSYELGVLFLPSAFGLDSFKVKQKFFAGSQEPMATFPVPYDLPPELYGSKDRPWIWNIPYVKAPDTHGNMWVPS
#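 Here, a 5' biotin and 3' phosphotyrosine-FITC DNA oligonucleotide reports Tdp1 activity: intact substrate bridges AlphaScreen beads, while cleavage leaves a 3' phosphate and drops signal. All incubations at room temperature.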
# IL-1B inflam inh: qHTS for Inhibitors of Inflammasome Signaling: IL-1-beta AlphaLISA Primary Screen; activity change, % at 57.5 µM; hit rate 4.7% among 360,000; THP-1 LPS/ATP IL-1B secretion, AlphaLISA, 16 h; stronger effect = lower value; in the data active = activity change below about -50%; inconclusive = mostly about -30% to -49%; also: % is scaled to controls: 0 for no effect and ±100 for the full control effect
#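 THP-1 cells pretreated 1 hr with compounds (up to 57.5 uM final), then stimulated with LPS (250 ng/mL final) plus ATP (1.25 mM final); secreted IL-1B measured by AlphaLISA after 16 hr, decreased signal indicating inhibition.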
# TDP1 cell noCPT: qHTS for Inhibitors of human tyrosyl-DNA phosphodiesterase 1 (TDP1): qHTS in cells in absence of CPT. DT40 Tdp1-/- hTDP1 cells, no CPT, ATP luminescence, 48 h. Potency, µM (series often up to 46.2 µM), for inactives: at the top dose activity change, negative = growth inhibition, actives largely listed as inhibitors. hit rate 15% among 420,000; also: potency is read from the fitted curve at half-maximal effect; % is scaled to controls: 0 for no effect and ±100 for the full control effect; nearly all actives have a fitted effect of over 55% in size
#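 Luminescent ATP content (CellTiter-Glo) served as the growth readout. Knockout chicken DT40 cells expressing human TDP1 were exposed to compounds without camptothecin for a minimum 48 hr at 37 °C.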
# TGFb inhibitor: qHTS for Inhibitors of TGF-b. HepG2 CAGA-GFP TGF-b/SMAD3 reporter, GFP fluorescence, 18 h; TGF-beta stimulated, 500 pg/mL final. Potency, µM (series often up to 46.1 µM), for inactives: at the top dose activity, negative = inhibition, usual class: inhibitors. hit rate 1.2% among 410,000; also: potency is read from the fitted curve at half-maximal effect; % is scaled to controls: 0 for no effect and ±100 for the full control effect; nearly all actives have a fitted effect of over 65% in size
#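 Inhibition of TGF-beta-driven CAGA-GFP reporter expression in HEPG2 cells is measured by cellular GFP fluorescence after 18 h stimulation with 500 pg/mL recombinant TGF-beta in 1% FBS medium at 37 degrees C.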
# TDP1 cell CPT: qHTS for Inhibitors of human tyrosyl-DNA phosphodiesterase 1 (TDP1): qHTS in cells in presence of CPT. chicken DT40 Tdp1-/-;hTDP1 cells + 20 nM CPT, ATP luminescence, 48 h. Potency, µM (top dose mostly 46.2 µM), inactives show at the top dose activity change, negative = growth inhibition, most hits filed as inhibitors. hit rate 12% among 420,000; also: potency is read from the fitted curve at half-maximal effect; % is scaled to controls: 0 for no effect and ±100 for the full control effect; nearly all actives have a fitted effect of over 55% in size
#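 Cell growth measured by CellTiter-Glo luminescence after a minimum 48 h, 37 C compound exposure with 20 nM CPT in Tdp1-knockout DT40 cells stably expressing hTDP1, seeded 400/well; qHTS titration format.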
# HepG2 viability: qHTS for Inhibitors of TGF-b: Cytotox Counterscreen. HepG2 CAGA-GFP viability, ATP luminescence, 18 h. hit rate 0.76% among 410,000. AID 588856, 2011. Potency, µM (doses to about 46.1 µM), for the others: at the highest dose activity change, negative = cytotoxicity, usual class: cytotoxic; also: potency is read from the fitted curve at half-maximal effect
#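 CellTiter-Glo luminescence gave cytotoxicity after 18 hours at 37 degrees C. The cells were HepG2 CAGA-GFP in 1% FBS DMEM, stimulated with 500 pg/mL TGF-beta after compound addition. %Activity was normalised to no-cell wells (complete cell-killing) and DMSO (no toxicity), and curves were fitted and classified.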
# Active calls of the source: *; ? = inconclusive; · = no result shown; [ ] = another dose, or the depositor's remark. Sampled rows, rich in hits. Any-hit rate of the full collection: about 19%. Unless noted, calls follow the shape of the dose curve; as a rule, active = well fitted curve in the direction sought with a large enough effect; inconclusive = small, poorly fitted or top-dose-only effect, or another doubt; inactive = no such curve, though single readings can be large; an effect the other way counts as inactive or inconclusive.
SMILES,TDP1 inh,IL-1B inflam inh,TDP1 cell noCPT,TGFb inhibitor,TDP1 cell CPT,HepG2 viability
Cc1ccc(NC(=O)c2nnn(Cc3ccccc3)c2N)cc1C,2%,·,7%,2%,4%,-8%
CC1Cn2c(C(=O)NCCc3ccc(Cl)cc3)cc3cccc(c32)S1 (centres undefined),0%,·,?,?,16µM*,-27%
Cc1ccc(-c2noc(=O)n2CC(=O)c2ccc(Cl)cc2)cc1,0%,?,?,5%,?,3%
Cc1ccc(CNC(=O)C(C)n2c(=O)cc(C(F)(F)F)c3c(C)nn(C)c32)cc1 (centres undefined),5%,·,?,-24%,26µM*,-11%
O=c1oc2ccccc2nc1/C=C(\O)c1ccc(Br)cc1,7%,3,?,-4%,?,-4%
CC(C)c1ccc(NC(=O)c2ccc(F)c(S(=O)(=O)N3CCCC3)c2)cc1,8%,·,?,-18%,10µM*,-13%
Cc1cc(C)cc(OCC(=O)Nc2nc(-c3cccnc3)cs2)c1,1%,0,9.2µM*,-4%,15µM*,-12%
Cc1cccc(-c2cc(NC(=O)COc3ccccc3F)n(-c3ccccc3)n2)c1,5%,·,?,13%,?,-10%
COCCCNC(=O)c1c(NC(=O)Cc2coc3c(C)c(C)ccc23)sc2c1CCCC2,-5%,·,16µM*,2%,16µM*,-81%
Cc1ccc(-c2nc3ncccc3o2)cc1NC(=O)c1ccc([N+](=O)[O-])o1,2%,-97*,16µM*,-27%,15µM*,-21%
C[C@H](CO)N1C[C@H](C)[C@@H](CN(C)Cc2ccc(C(=O)O)cc2)Oc2c(NC(=O)C3CC3)cccc2C1=O,2%,25,-6%,-5%,1%,6%
Cc1ccc(S(=O)(=O)Nc2nc3ccccc3nc2NCc2ccc3c(c2)OCO3)cc1C,1%,-1,?,-1%,-15%,18%
Cc1cc(C)c(N(Cc2ccccc2)S(=O)(=O)c2ccc(OCCNC(=O)c3cc4ccccc4o3)cc2)c(C(=O)NO)c1,19%,·,·,·,·,·
CC(C)CN(CC(C)C)c1ccc(/C=C/c2ccnc3ccccc23)cc1,·,·,18µM*,6%,13µM*,-31%
CCCN(CCC)CCCNC(=O)c1cc2c(=O)n(C)c3ccccc3c2s1,0%,·,18µM*,-15%,?,-48%
COc1cccc(N2CCN(C(=O)c3cc4c(=O)n(Cc5cccnc5)ccc4nc3C)CC2)c1,2%,·,-24%,15%,-11%,2%
CCOc1ccc(C(=O)c2ccccc2C(=O)O)cc1OCC,0%,17,0%,18%,0%,10%
c1ccc2oc(CCc3nc4ccccc4o3)nc2c1,-3%,-6,0%,3%,3%,-1%
COc1ccc(C2COc3c(ccc(O)c3OC)C2)c(OC)c1O (centres undefined),7%[56.1 µM],·,-29%,·,?,·
CCOc1ccc(OCCC(=O)OCC(=O)Nc2cc(OCC)c(N3CCOCC3)cc2OCC)cc1,-14%,-13,26µM*,18%,18µM*,0%
Cc1cccc(C)c1-n1nnnc1C(c1ccnc2ccccc12)N1CCN(C/C=C/c2ccccc2)CC1 (centres undefined),·,-17,8.2µM*,?,9.2µM*,13%
CCN(C(=O)CSc1nc(-c2ccccc2)no1)c1cccc(C)c1,-3%,·,1.5µM*,?,1.6µM*,-90%
CCOC(=O)C1=C(CSc2nc3c(cc2C#N)CCC3)OC(N)=C(C#N)C1c1ccccc1 (centres undefined),4%,19,?,-17%,29µM*,-1%
O=C1C2C3C=CC(C3)C2C(=O)N1c1cccc2cccnc12 (centres undefined),-1%,13,?,3%,-4%,3%
COC(=O)[C@]1(C)N[C@H](CN(C)C(=O)c2ccc(C)cc2)[C@@H]2C(=O)N(Cc3ccccc3)C(=O)[C@@H]21,0%,73,-5%,-20%,3%,-17%
SMILES,TDP1 inh,IL-1B inflam inh,TDP1 cell noCPT,TGFb inhibitor,TDP1 cell CPT,HepG2 viability
CN(C)c1cccc(C(=O)N2CCC(c3ccncc3)CC2)c1,7%,·,-75%,-28%,21µM*,-15%
Cc1cccc(OCC(=O)N(Cc2nnc(-c3ccccc3Cl)o2)C2CC2)c1,0%,-2,?,2%,16µM*,0%
CCOc1ccccc1/C=N/n1c(C2CCCCC2)n[nH]c1=S,·,10,-1%,-15%,-21%,-26%
CCC(CC)C(=O)N(C)c1c(C)nc2c(OCc3ccc(F)c(F)c3)cccn12,·,17,21µM*,-12%,?,-31%
O=c1[nH]c2ccc(NCc3ccc(-c4ccc(F)cc4)o3)cc2[nH]1,2%,·,-13%,4%,-23%,7%
CCCS(=O)(=O)N1CCN(Cc2ccc3c(c2)c2ccccc2n3CC)CC1,-3%,?,?,-5%,21µM*,2%
O=[N+]([O-])c1ccc2c(c1N1CCCCC1)=NC1(CCCCC1)[N+]=2[O-],·,3,21µM*,-18%,21µM*,-58%
COc1ccc(C(=O)C[n+]2ccc3c(c2)nc(-c2ccccc2)n3C)cc1,1%,-22,8.2µM*,7%,12µM*,0%
CCn1c(/C=C/c2ccccc2C)nc2ccccc2c1=O,-3%,-9,?,-20%,?,-26%
COc1ccc(C2Nc3ccccc3C(=O)N2Cc2ccccc2)cc1COc1ccc([N+](=O)[O-])cc1 (centres undefined),2%,·,?,-1%,?,-10%
COC(=O)C1=C(C)NC(C)=C(C(=O)OCCSc2ccccc2)C1C (centres undefined),-10%,·,·,·,·,·
CN1CCN(C(=O)c2cc3nc(-c4ccccc4)cc(-c4ccccc4)n3n2)CC1,-2%,?,?,10%,-28%,-9%
N=c1sccn1CC(=O)Nc1cccc(Oc2ccccc2)c1,6%,-22,22µM*,?,?,-47%
